# According to publication PMC11208138:
# Tests used:
# Experiment in all cases: cross-link between two proteins; cross-linking mass spectrometry
# [1] = target: PHD finger-like domain-containing protein 5A (UniProt Q7RTV0)
# [2] = target: Small nuclear ribonucleoprotein Sm D2 (UniProt P62316)
# [3] = target: Splicing factor 3B subunit 5 (UniProt Q9BWJ5)
# THO complex subunit 4 = THO complex subunit 4 (UniProt Q86V81)
# Chain of Splicing factor 3B subunit 5 (Q9BWJ5 whole entry): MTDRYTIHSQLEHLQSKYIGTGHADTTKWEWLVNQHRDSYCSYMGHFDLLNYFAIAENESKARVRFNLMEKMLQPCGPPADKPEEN
# Chain of PHD finger-like domain-containing protein 5A, Q7RTV0 (Q7RTV0 whole entry, the tested form may be a part): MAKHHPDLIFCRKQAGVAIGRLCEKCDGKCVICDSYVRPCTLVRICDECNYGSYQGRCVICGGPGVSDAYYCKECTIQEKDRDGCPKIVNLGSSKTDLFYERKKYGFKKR
# Chain of PHD finger-like domain-containing protein 5A (Q7RTV0 whole entry, the tested form may be a part): as above
# Chain of Small nuclear ribonucleoprotein F, P62306 (P62306 whole entry): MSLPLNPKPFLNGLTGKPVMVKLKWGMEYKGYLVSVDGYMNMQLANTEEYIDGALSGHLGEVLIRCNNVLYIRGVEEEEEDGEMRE
# Chain of Small nuclear ribonucleoprotein Sm D2 (P62316 whole entry): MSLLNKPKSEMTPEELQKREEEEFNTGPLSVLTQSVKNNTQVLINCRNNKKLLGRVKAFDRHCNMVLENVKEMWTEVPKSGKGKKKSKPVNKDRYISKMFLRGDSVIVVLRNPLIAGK
# Chain of Splicing factor 3B subunit 1, O75533 (O75533 whole entry): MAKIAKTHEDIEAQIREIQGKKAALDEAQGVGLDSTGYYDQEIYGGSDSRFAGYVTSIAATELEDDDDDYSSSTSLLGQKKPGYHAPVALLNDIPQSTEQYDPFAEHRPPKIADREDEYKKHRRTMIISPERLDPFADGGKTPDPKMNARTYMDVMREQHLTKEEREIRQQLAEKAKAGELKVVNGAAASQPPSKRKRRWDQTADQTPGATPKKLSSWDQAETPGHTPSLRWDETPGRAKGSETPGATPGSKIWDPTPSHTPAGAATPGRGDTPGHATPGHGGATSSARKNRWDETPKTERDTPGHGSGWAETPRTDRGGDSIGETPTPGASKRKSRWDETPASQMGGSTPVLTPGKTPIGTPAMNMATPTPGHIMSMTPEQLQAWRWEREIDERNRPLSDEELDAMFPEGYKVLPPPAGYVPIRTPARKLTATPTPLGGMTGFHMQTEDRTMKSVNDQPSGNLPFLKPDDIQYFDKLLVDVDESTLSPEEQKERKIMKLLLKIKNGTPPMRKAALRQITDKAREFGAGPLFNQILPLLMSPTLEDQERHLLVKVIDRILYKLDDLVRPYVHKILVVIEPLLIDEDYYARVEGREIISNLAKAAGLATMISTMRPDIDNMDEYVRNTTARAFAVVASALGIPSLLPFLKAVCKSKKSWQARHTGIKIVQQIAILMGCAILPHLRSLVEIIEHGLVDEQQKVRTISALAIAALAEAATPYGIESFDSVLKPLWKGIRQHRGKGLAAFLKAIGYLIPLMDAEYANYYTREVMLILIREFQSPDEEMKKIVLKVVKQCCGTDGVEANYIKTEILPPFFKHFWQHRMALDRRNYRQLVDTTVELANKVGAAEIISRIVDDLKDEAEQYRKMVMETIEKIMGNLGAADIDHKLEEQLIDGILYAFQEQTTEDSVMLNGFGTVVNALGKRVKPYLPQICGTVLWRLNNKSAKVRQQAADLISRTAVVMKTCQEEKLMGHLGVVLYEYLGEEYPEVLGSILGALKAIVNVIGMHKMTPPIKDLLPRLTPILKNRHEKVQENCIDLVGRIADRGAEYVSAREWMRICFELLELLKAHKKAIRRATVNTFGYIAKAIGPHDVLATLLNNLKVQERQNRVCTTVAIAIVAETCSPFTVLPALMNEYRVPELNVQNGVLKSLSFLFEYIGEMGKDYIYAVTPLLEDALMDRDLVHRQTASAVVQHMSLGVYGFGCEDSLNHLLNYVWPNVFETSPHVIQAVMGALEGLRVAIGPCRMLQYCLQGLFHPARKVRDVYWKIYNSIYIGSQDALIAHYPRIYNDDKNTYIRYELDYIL
substance,measurement,setting,value
"Splicing factor 3B subunit 1, O75533",listed as a hit,[1],yes
"Small nuclear ribonucleoprotein F, P62306",listed as a hit,[2],yes
"PHD finger-like domain-containing protein 5A, Q7RTV0",listed as a hit,[3],yes
"Enhancer of rudimentary homolog, P84090",listed as a hit,THO complex subunit 4,yes
